Bioassay records deposited in PubChem by National Center for Advancing Translational Sciences (NCATS).
An excerpt weighted towards active compounds, which were near 2% of everything screened.
Rango dissoc inh: inhibition of RanGTP-driven Rango-importin beta dissociation; O95149+P62826; hit rate 0.071% among 340,000; Potency, µM (doses to about 46.1 µM), inactives show at the top dose activity change, negative = inhibition; Biochemical FRET Rango-importin beta, RanGTP-induced dissociation; calls by dose curve; also: % of control where 0% means no effect; nearly all actives have a fitted effect of over 45% in size
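Rango (0.1 uM)–importin beta (0.25 uM) complex; RanGTP-RCC1 trigger; 45 min RT; CFP/YFP FRET read.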
aSyn yeast inh: inhibitors of alpha-synuclein toxicity in yeast. Yeast expressing alpha-synuclein, growth rescue, BacTiter-Glo, 24 h. Potency, µM (titrated, usually from 46.1 µM), without a hit: at the top dose growth rescue (activation), most hits filed as activators. hit rate 0.14% among 370,000. AID 652106; also: % of control where 0% means no effect; nearly all actives have a fitted effect of over 65% in size
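Readout is rescue of growth in alpha-synuclein-expressing yeast, so inhibitors of toxicity appear as activators. Growth after 24 hr at 30 deg C in galactose medium is quantified by luminescence.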
Rango complex inh: prevents formation of the Rango-importin beta complex | Potency, µM (doses to about 92.2 µM), without a hit: top-dose inhibition of complex formation | Q14974 | AID 540263 | hit rate 0.031% among 340,000 | Rango CFP/YFP FRET sensor + importin beta, 45 min; calls by dose curve;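 also: 0% = DMSO wells and 100% = buffer wells lacking importin beta; nearly all actives have a fitted effect of over 15% in size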
Target sequence (Q14974 whole entry, looked up): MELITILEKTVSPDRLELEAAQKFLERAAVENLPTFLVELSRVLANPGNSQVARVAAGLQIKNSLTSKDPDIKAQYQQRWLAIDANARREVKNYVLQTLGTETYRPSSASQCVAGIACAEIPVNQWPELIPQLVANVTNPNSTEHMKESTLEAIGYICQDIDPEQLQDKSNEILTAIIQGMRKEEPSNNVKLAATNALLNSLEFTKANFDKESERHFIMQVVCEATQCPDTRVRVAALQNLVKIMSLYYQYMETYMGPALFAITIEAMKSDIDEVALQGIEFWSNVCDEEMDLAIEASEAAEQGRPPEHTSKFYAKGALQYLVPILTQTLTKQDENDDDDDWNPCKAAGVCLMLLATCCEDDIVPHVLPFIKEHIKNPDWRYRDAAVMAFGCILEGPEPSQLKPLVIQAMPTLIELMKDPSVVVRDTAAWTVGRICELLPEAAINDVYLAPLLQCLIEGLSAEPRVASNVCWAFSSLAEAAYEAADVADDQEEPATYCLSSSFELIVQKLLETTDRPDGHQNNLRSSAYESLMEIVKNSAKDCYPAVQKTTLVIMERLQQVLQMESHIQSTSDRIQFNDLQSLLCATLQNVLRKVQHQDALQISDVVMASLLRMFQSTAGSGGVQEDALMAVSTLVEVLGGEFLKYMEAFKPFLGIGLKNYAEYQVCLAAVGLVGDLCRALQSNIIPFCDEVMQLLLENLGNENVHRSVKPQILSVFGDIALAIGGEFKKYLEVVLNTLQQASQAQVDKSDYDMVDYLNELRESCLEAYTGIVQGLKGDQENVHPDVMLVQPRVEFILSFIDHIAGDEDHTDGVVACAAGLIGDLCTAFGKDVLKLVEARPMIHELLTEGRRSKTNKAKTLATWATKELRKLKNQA
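Inhibition scored from the CFP 486 nm/YFP 530 nm FRET ratio 45 min after adding 0.125 microM importin beta to 50 nM Rango biosensor preincubated 5 min with compound (room temperature, PBS with DTT, Tween-20, BSA). No-importin wells as positive control.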
TDP-43 yeast inh: rescues yeast growth from TDP-43 toxicity | TDP-43 expressing yeast growth rescue, BacTiter-Glo, 24 h | Potency, µM (titrated, usually from 46.1 µM), for the others: at the top dose growth rescue (activation), actives largely listed as activators | hit rate 1.8% among 410,000 | AID 652104; also: % of control where 0% means no effect; nearly all actives have a fitted effect of over 50% in size
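Galactose-induced TDP-43 yeast, OD600=0.02, compound pinned; 24 hr, 30 deg C; BacTiter-Glo luminescence for growth. Inhibitors of TDP-43 toxicity read as activators.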
S-ASM inh: inhibitors of human secretory acid sphingomyelinase; P17405; Potency, µM (top dose mostly 57.5 µM), for the others: at the highest dose activity change, negative = inhibition, usual class: inhibitors; hit rate 0.006% among 340,000; placental ASM, HMU-PC fluorogenic substrate, 60 min
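Human placenta-derived ASM enzyme was preincubated with compound for 10 minutes at room temperature, then given fluorogenic substrate HMU-PC0 (9 uM final) for 60 minutes at 37 °C; a pH 10 stop preceded fluorescence reading at Ex 386/Em 447 nm.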
Abeta rescue: restores growth of yeast expressing A-beta42 peptide | Potency, µM (top dose mostly 46.1 µM), most hits filed as activators | hit rate 0.063% among 410,000 | yeast expressing A-beta42, growth rescue, OD600, 48 h; response scale: 0% DMSO, 100% iron-clioquinol control | AID 1347071; also: nearly all actives have a fitted effect of over 55% in size
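Yeast A-beta toxicity model in growth medium with pinned compounds, 48 h at 30 C; growth read as absorbance at 600 nm. Normalized to FeCl3/clioquinol equimolar mix (positive) and DMSO (negative).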
Numbers without * were called inactive; i = inactive; ? = inconclusive; / = no result given; [ ] = remark or other dose. Unless noted, calls follow the shape of the dose curve; as a rule, active = well fitted curve in the direction sought with a large enough effect; inconclusive = small, poorly fitted or top-dose-only effect, or another doubt; inactive = no such curve, though single readings can be large; an effect the other way counts as inactive or inconclusive. Potency is read from the fitted curve at half-maximal effect.

SMILES | Rango dissoc inh | aSyn yeast inh | Rango complex inh | TDP-43 yeast inh | S-ASM inh | Abeta rescue
COc1ccc(C(=O)O/N=C(\N)c2ccccc2Cl)cc1OC | 5% | -15% | -5% | ? | -1% | i
Cc1ccc(OCC(=O)N/N=C\c2c(C)[nH]n(-c3ccccc3)c2=O)c([N+](=O)[O-])c1 | 18% | 20µM* | -1% | 0% | -1% | ?
O=C(Oc1c(Cl)cc(Cl)c2ccccc12)N1CCCC1 | 17% | 0% | -1% | 13µM* | -3% | i
CCN1CCN(CCCNC(=O)c2cc3c(=O)n(C)c4ccccc4c3s2)CC1 | / | / | / | -4% | / | i
c1ccc(CCNc2ncnc3c2cnn3-c2ccccc2)cc1 | 0% | -18% | -2% | 16µM* | -2% | i
Cc1nc(N2CCCCC2C)c2c(C)c(C(=O)Nc3ccccc3C(F)(F)F)sc2n1 (stereo not given) | 13% | -24% | 1% | 14µM* | 9% | i
CCOC(=O)Nc1ccc(/C=C/c2ccnc3ccccc23)cc1 | / | -9% | / | / | / | /
N#Cc1cccc(-c2nnc(SCc3ccccc3C#N)o2)c1 | 4% | 13% | 0% | 18µM* | -2% | i
COc1cc(OC)c(C=CC(=O)c2ccccc2O)c(OC)c1 | ? | -7% | 7% | 12% | ? | i
O=C(CSc1nccn1-c1cccc(Cl)c1)Nc1cccc(C(F)(F)F)c1 | / | / | / | 20µM* | / | ?
Cc1onc(-c2ccccc2Cl)c1C(=O)Oc1ccc(Br)cc1 | / | / | / | -9% | / | i
COc1cccc(Oc2nc(-c3ccncc3)nc3ccccc23)c1 | -3% | 30% | 3% | 13µM* | -9% | i
CCn1c(/C(C#N)=C/c2ccccc2Cl)nc2ccccc21 | / | / | / | 18µM* | / | i
Fc1cccc(Cc2c(-c3ccccc3)nc3ccc(Br)cn23)c1 | / | 2% | / | 24% | / | i
CN(C)S(=O)(=O)Oc1ccsc1C(=O)Nc1ccc(Cl)cc1 | 8% | 0% | 1% | 14µM* | -5% | i
Cc1cccc(NC(=O)c2cnn(-c3ccccc3)c2C)c1C | 14% | -8% | 0% | 0% | -1% | i
CC1(C)CCC[C@@]2(C)CC=C(C(=O)O)[C@@H]3C[C@]312 | -2% | ? | -1% | 11µM* | 2% | i
CCCCCCCCCCCCCC(=O)Nc1ccc(/C=C/c2ccnc3ccccc23)cc1 | / | 2% | / | / | / | /
COc1ccc(C2=NS(=O)(=O)N(C)C(C(=O)N3CCC(C)CC3)=C2)cc1 | -3% | -3% | 1% | 6% | 58% | i
O=C(COc1ccccc1Cl)Nc1ccc(Cl)c(-c2nc3ccccc3o2)c1 | / | / | / | 15% | / | i
CN1Cc2c(N3CCOCC3)nc(SCc3ccccc3)c(C#N)c2CC1(C)C | 8.2µM* | -1% | ? | -13% | -1% | i
CCCN(CCC)CCNC(=O)c1cc2c(=O)n(C)c3ccccc3c2n1C | 13% | 11µM* | 0% | -2% | -5% | i
COc1cccc(NC(CNS(=O)(=O)c2ccc(Cl)cc2)c2ccccc2)c1 (stereo not given) | / | / | / | -5% | / | i
CCCN(C(=O)Cn1nc(Cc2cccnc2)c2ccccc2c1=O)c1ccc(C(C)C)cc1 | / | / | / | -28% | / | i
Cc1ccc(C)c(NS(=O)(=O)c2cc(C(=O)N3CCc4ccccc4C3)ccc2Cl)c1 | 13% | 16µM* | 0% | -30% | -9% | i
SMILES | Rango dissoc inh | aSyn yeast inh | Rango complex inh | TDP-43 yeast inh | S-ASM inh | Abeta rescue
CSc1ncc(Cl)c(C(=O)Nc2cccc(Cl)c2)n1 | -3% | 10% | -2% | 22µM* | -17% | i
COc1ccc(-c2onc(C)c2C)cc1S(=O)(=O)NCC(C)c1ccccc1 (stereo not given) | / | / | / | 35µM* | / | i
Brc1ccc(Nc2c3c(nc4nncn24)CCC3)cc1 | / | / | / | 13µM* | / | i
CN(CC1COc2ccccc2O1)C(=O)CCNS(=O)(=O)c1ccc(F)c(Cl)c1 (stereo not given) | / | 2% | / | 22µM* | / | ?
O=C(NCC1CCCO1)c1ccc(C(=O)NCC2CCCO2)cc1 (stereo not given) | 1% | 3% | 1% | -20% | 1% | i
O=[N+]([O-])c1cc(-c2ccc(/C=N/n3cnnc3)o2)ccc1Cl | -6% | 6% | 2% | ? | -4% | i
Cc1c(Cl)ccc2sc(N3CCN(C(=O)C4CC4)CC3)nc12 | / | / | / | 32µM* | / | i
CCOc1cc(/C=C2\C(=N)N3N=C(S(=O)(=O)CC)SC3=NC2=O)ccc1OC(=O)c1ccco1 | ? | -1% | 5% | 20% | ? | i
CN(C(=O)Cn1ncc2c1-c1ccccc1OC2)c1ccc(Br)cc1 | / | / | / | 18µM* | / | i
O=C(NCc1ccco1)c1cc2cc(Br)ccc2o1 | -7% | -3% | 2% | 22µM* | -4% | i
O=C(CNc1ccc(Br)cc1)c1ccc(O)cc1 | 1% | -27% | 0% | 10µM* | -1% | i
CCOC(=O)c1ccc(NC(=O)c2c(NCc3sccc3C)sc3c2CCCCC3)cc1 | / | / | / | 24% | / | i
CCN(CC)c1nc2ccccc2nc1-n1nc(C)cc1C | 15µM* | 0% | ? | -15% | 20% | i
O=C1Cc2ccccc2C1=C1C=c2ccccc2=C1 | / | 1% | / | / | / | /
CC(/C=N/n1c(COc2ccccc2)n[nH]c1=S)=C\c1ccccc1 | 0% | / | 0% | 11µM* | -10% | i
O=C(/C=C/c1cccc(F)c1)N1CCc2ccccc21 | -9% | 1% | -5% | 14% | -1% | i
O=C(CSc1nccn1-c1ccc(Cl)cc1)Nc1ccc(Cl)c(Cl)c1 | / | / | / | 0% | / | i
Fc1cccc(Cl)c1CSc1nnc(-c2ccncc2)o1 | -9% | -9% | 2% | 13µM* | 1% | i
Cc1cccc(C)c1NC(=O)CSc1nc(-c2cccs2)cc(C(F)(F)F)n1 | / | / | / | 20% | / | i
O=C(O)c1ccc(Oc2nc3ccccc3s2)cc1 | 3% | ? | 0% | 13µM* | 5% | i
CCS(=O)(=O)N1CCN(c2ccc([N+](=O)[O-])c(NC(C)c3ccccc3)c2)CC1 (stereo not given) | -13% | -2% | 4% | -15% | -27% | i
COc1ccc(-c2noc(Cn3c(=O)c4ccccc4n(CC(=O)Nc4cccc(OC)c4)c3=O)n2)cc1 | / | / | / | 7% | / | i
CC(=O)Nc1ccc(-c2csc(Nc3ccc(Cl)cn3)n2)cc1 | 2% | -17% | -1% | 9% | -11% | i
CCOc1ccc(CCNC(=O)c2cc3c(-c4ccccc4F)nn(C)c3s2)cc1OCC | / | / | / | 29% | / | i
CCOC(=O)Cn1c(=O)n(CC2CCCO2)c2nc(-c3ccc(C(C)C)cc3)nc(C(N)=O)c21 (stereo not given) | / | 1% | / | 18% | / | i
